# p53null 39C kill = p53 null cell cytotoxicity, nonpermissive temperature | H1299 p53-null (neo) cells, 39C, ATPlite viability, 24 h | Potency, µM (series often up to 46.1 µM), without a hit: at the top dose activity, negative = cell killing, usual class: cytotoxic | actives 0.97% (n = 55,000) | AID 904;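 also: potency is read from the fitted curve at half-maximal effect; 0% = DMSO only and -100% = full killing by 100 µM tamoxifen; nearly all actives have a fitted effect of over 50% in size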
#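 Concentration-response (up to 46 uM) was run for 24 h at the nonpermissive 39C on H1299-p53A138V or H1299-neo cells. ATP content was measured with ATPlite luminescence. AC50 values were Hill-modeled after normalizing between DMSO and 100 uM tamoxifen killing.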
# OvCa metastasis = ovarian cancer metastasis inhibition, 3D TME model. SKOV3ip1-GFP adhesion/invasion on 3D omental model, fluorescence. actives 0.1% (n = 46,000). Potency, µM (series often up to 45.8 µM), inactives show top-dose activity change, negative = inhibition, hits mostly inhibitors;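 also: potency is read from the fitted curve at half-maximal effect; plate controls were DMSO wells for no effect and tomatine positive control wells for full effect; nearly all actives have a fitted effect of over 65% in size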
#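 A 3D layer of primary human omental fibroblasts, mesothelial cells, fibronectin and collagen I, grown 48 hr, received SKOV3ip1-GFP cells in serum-free medium plus compounds at 0.36-46 umol/L. After 2 hr RT and 16 hr 37 C, fixed adherent GFP cells were counted; normalized to DMSO and tomatine.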
# pS6 MEF inh = inhibitors of mTORC1 signaling in Tsc2-/- p53-/- MEF cells. Tsc2-/- p53-/- MEF, phospho-rpS6 immunofluorescence/PI, 24 h. Potency, µM (top dose mostly 38.3 µM), for the others: top-dose activity change, negative = inhibition, actives largely listed as inhibitors. actives 0.78% (n = 44,000). AID 493208;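 also: potency is read from the fitted curve at half-maximal effect; plate controls were DMSO for no effect and rapamycin for full effect; nearly all actives have a fitted effect of over 50% in size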
#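 Tsc2-/-, p53-/- MEFs (empty-vector stable line) in DMEM + 10% FBS were treated with compounds 24 h at 37 degree Celsius, fixed, and immunostained for phospho-rpS6 (Alexa-488) with propidium iodide counterstain. Laser-scanning cytometry gave % positive cells, normalized against 7.5 nM rapamycin and DMSO.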
# S16 F2sN tox = toxic to S16 Pmp22-F2sN Schwann cells; S16 Pmp22-F2sN Schwann cells viability, CellTiter-Glo, 24 h; Potency, µM (series often up to 57.5 µM), for the others: at the highest dose activity change, negative = cytotoxicity, most hits filed as cytotoxic; actives 0.48% (n = 43,000); AID 1508642; also: potency is read from the fitted curve at half-maximal effect; % is scaled to controls: 0 for no effect and ±100 for the full control effect; nearly all actives have a fitted effect of over 65% in size
#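 S16 Pmp22-F2sN Schwann cells (500-1,000/well) in phenol-red-free DMEM with 10% FBS received 23 nL compound by pin tool for 24 h at 37 °C. Viability was then read as CellTiter-Glo luminescence after 15 min at room temperature.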
# PMP22 txn prim = PMP22 gene transcription modulation. S16 Pmp22-F2sN Schwann cells, FLuc/NLuc coincidence luminescence, 24 h. actives 2% (n = 43,000). AID 1508649. Potency, µM (highest dose often 57.5 µM), for the others: top-dose activity change, negative = inhibition, most hits filed as inhibitors; active = clear falling dose curves in both reporters; inconclusive = both reporters move, but less clearly or upward; inactive = either reporter flat; the % is the NLuc reporter signal; also: potency is read from the fitted curve at half-maximal effect; % is scaled to controls: 0 for no effect and ±100 for the full control effect
#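 Schwann cells carrying the coincidence reporter were exposed to library compounds for 24 h at 37C, then lysed and read for FLuc and, after quenching, NLuc luminescence on a CCD imager.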
# p53null 32C kill = selectivity test: cytotoxicity in p53 null cells, permissive temperature | H1299-neo p53 null cells, ATP luminescence, 24 h, 32C | AID 903 | Potency, µM (titrated, usually from 46.1 µM), inactives show top-dose activity change, negative = cytotoxicity, usual class: cytotoxic | actives 0.62% (n = 55,000);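 also: potency is read from the fitted curve at half-maximal effect; 0% = DMSO only and -100% = full killing by 100 µM tamoxifen; nearly all actives have a fitted effect of over 55% in size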
#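 H1299-neo, 600 cells/well; overnight 37C; cpd up to 46 uM, 24 h at 32C; ATPlite luminescence after 20 min RT; normalized to DMSO (0%) and tamoxifen 100 uM (100% kill); Hill-fit AC50.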
# NLuc sat counter = NanoLuc enzyme inhibition artifact for PMP22 screen. actives 4% (n = 690). Secreted NLuc enzyme (filtered S16 cell medium), Nano-Glo luminescence. AID 1508638. Potency, µM (highest dose often 57.5 µM), inactives show at the highest dose activity change, negative = inhibition, actives largely listed as inhibitors. shares compounds with PMP22 txn prim; also: potency is read from the fitted curve at half-maximal effect; % is scaled to controls: 0 for no effect and ±100 for the full control effect
# NLuc Km ctr = NanoLuc inhibition at Km substrate, PMP22 artifact check | shares compounds with PMP22 txn prim | secreted NLuc enzyme, coelenterazine luminescence, Km conditions | Potency, µM (doses to about 57.5 µM), without a hit: top-dose activity change, negative = inhibition, actives largely listed as inhibitors | actives 5% (n = 690) | AID 1508639; also: potency is read from the fitted curve at half-maximal effect; % is scaled to controls: 0 for no effect and ±100 for the full control effect
# FLuc counter = firefly luciferase enzyme inhibition artifact for PMP22 screen | shares compounds with PMP22 txn prim | purified P. pyralis FLuc, luminescence, 10 min | Potency, µM (top dose mostly 57.5 µM), without a hit: top-dose activity, negative = inhibition, actives largely listed as inhibitors | 690 tested, under 10 active | AID 1508640; also: % of control where 0% means no effect
# Target sequence (P08659 whole entry, looked up): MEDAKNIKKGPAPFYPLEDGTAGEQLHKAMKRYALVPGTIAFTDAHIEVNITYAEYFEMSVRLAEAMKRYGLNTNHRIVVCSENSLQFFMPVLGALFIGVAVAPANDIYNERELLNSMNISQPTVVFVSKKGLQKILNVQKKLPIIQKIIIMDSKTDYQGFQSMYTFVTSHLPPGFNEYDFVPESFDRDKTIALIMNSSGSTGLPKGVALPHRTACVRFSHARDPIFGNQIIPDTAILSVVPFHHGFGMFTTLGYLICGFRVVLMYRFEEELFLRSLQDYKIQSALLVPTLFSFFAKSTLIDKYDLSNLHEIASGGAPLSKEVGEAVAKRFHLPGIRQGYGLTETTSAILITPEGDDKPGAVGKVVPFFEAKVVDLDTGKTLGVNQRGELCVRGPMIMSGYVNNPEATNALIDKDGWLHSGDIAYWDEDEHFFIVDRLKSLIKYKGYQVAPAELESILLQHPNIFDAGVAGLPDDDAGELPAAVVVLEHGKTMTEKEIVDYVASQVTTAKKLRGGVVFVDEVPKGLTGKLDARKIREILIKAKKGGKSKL
# S16 F2sN tox cnf = confirmation of cytotoxicity in S16 Pmp22-F2sN Schwann cells (luciferase reporters placed in the Pmp22 gene). actives 7% (n = 690). S16 Schwann cells viability, CellTiter-Glo ATP luminescence, 24 h. shares compounds with PMP22 txn prim. Potency, µM (titrated, usually from 57.5 µM), for the others: at the highest dose activity change, negative = viability loss, usual class: cytotoxic; also: potency is read from the fitted curve at half-maximal effect; % is scaled to controls: 0 for no effect and ±100 for the full control effect
# PMP22 txn cnf = PMP22 transcription modulation, confirmatory; Potency, µM (doses to about 57.5 µM), without a hit: top-dose activity change, negative = inhibition, hits mostly inhibitors; actives 22% (n = 690); S16 Schwann cells Pmp22-F2sN, dual luciferase, 24 h; shares compounds with PMP22 txn prim; AID 1508646; active = clear falling dose curves in both reporters; inconclusive = both reporters move, but less clearly or upward; inactive = either reporter flat; the % is the FLuc reporter signal; also: potency is read from the fitted curve at half-maximal effect
# PMP22 prot conf = confirmation of modulators of rat PMP22 protein expression | shares compounds with PMP22 txn prim | S16 Schwann cells Pmp22-HiBiT, luminescence, 48 h | Potency, µM (series often up to 27.9 µM), without a hit: at the highest dose activity change, negative = inhibition, most hits filed as inhibitors | 95 tested, under 10 active
# Target sequence (P25094 whole entry, looked up): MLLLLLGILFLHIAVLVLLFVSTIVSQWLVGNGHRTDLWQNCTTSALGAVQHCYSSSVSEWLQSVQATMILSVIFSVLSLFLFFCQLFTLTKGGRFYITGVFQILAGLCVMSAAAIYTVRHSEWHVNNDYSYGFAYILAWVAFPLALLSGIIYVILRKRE
# Starred values were filed as active, the others as inactive; i = inactive; ? = inconclusive; . = no result given; [ ] = another dose, or the depositor's remark. Sampled rows, rich in hits. Any-hit rate of the full collection: about 3%. Unless noted, calls follow the shape of the dose curve; as a rule, active = well fitted curve in the direction sought with a large enough effect; inconclusive = small, poorly fitted or top-dose-only effect, or another doubt; inactive = no such curve, though single readings can be large; an effect the other way counts as inactive or inconclusive.
SMILES,p53null 39C kill,OvCa metastasis,pS6 MEF inh,S16 F2sN tox,PMP22 txn prim,p53null 32C kill,NLuc sat counter,NLuc Km ctr,FLuc counter,S16 F2sN tox cnf,PMP22 txn cnf,others
COc1ccc(OC)c(NC(=O)CSc2c3c(nc4cc(Cl)ccc24)CCCC3)c1,57%,-4%,3%,?,?,-5%,.,.,.,.,.,
COc1ccc(NS(=O)(=O)c2ccc3c(c2)CC(C)N3C(=O)C2CCC2)cc1OC (stereo not given),12%,i,-16%,-12%,3µM*,-1%,-17%,?,1%,-5%,?,
CCN1CCN(c2cc(C)c3cc(NC(=O)/C=C/c4cccc(OC)c4OC)ccc3n2)CC1,?,?,?,?,-18%,-17%,.,.,.,.,.,
CC(=O)ON=C1C(c2c(O)[nH]c3cc(Br)ccc23)=Nc2ccccc21,.,-20%,.,.,.,.,.,.,.,.,.,
CN(C)CCNC(=O)c1ccc(Cn2c(=O)c3cccn3c3cccnc32)cc1,-9%,i,?,-6%,11µM*,8%,-5%,?,6%,31%,-31%,
CC(=O)N1CCN(c2ccc(OCc3nn(C)c(C)c3-c3cccc4c(CCCOc5cccc6ccccc56)c(C(=O)O)n(Cc5cccnc5)c34)cc2)CC1,.,-19%,.,.,.,.,.,.,.,.,.,
CC(C)OC(=O)CCCC=CC[C@@H]1[C@H](C=C[C@@H](O)COc2cccc(C(F)(F)F)c2)[C@H](O)C[C@@H]1O,.,-22%,.,.,.,.,.,.,.,.,.,
COc1ccc(Br)cc1CC1C(=O)Nc2ccccc21 (stereo not given),9%,-20%,-27%,-19%,14µM*,4%,?,?,-15%,-18%,?,PMP22 prot conf=23%
CCOCCc1nn2c(=O)cc(COC(=O)c3ccccc3NC(=O)c3ccccc3F)nc2s1,3%,2%,0%,5%,?,-4%,-5%,-1%,1%,-2%,-21%,
CCCCN(CC)CCCNC(=O)c1cc2c(=O)oc3ccc(C)cc3c2s1,10%,i,-2%,6%,?,3%,.,.,.,.,.,
CCOC(=O)c1c(NC(=O)c2ccc(S(=O)(=O)N3CCC(C)CC3)cc2)sc2c1CCN(C)C2,-2%,?,15µM*,?,18µM*,-26%,?,?,6%,?,18µM*,
COc1cc(/C=N/OCC(=O)NC23CC4CC(CC(C4)C2)C3)ccc1OCc1ccccc1,43%[1.84 µM],.,.,.,.,.,.,.,.,.,.,
CCOc1ccc(-c2cn3c(n2)sc2cc(C(=O)NCCCN(CC)CC)ccc23)cc1,4%,?,-4%,10µM*,4.5µM*,-3%,.,.,.,.,.,
Cc1c(/C=C(\C#N)C(=O)Nc2cccc(Cl)c2)c2ccccc2n1Cc1ccccc1Cl,-2%,-2%,22%,-13%,?,3%,-7%,-3%,-5%,6%,-14%,
CCOc1ccccc1NC(=O)c1cnn2c(C(F)F)cc(-c3ccccc3)nc12,-7%,4%,-18%,25%,11µM*,20%,-6%,2%,2%,17%,?,
COc1ccc(OC)c(CNS(=O)(=O)c2ccc3[nH]c4c(c3c2)CCCCC4)c1,39%,14%,-8%,-18%,15µM*,9%,-11%,?,2%,1%,-16%,
COCCNC(=O)c1cccc(Nc2nc3ccccc3n3nnnc23)c1,34%,-9%,0%,1%,11µM*,-20%,-14%,?,1%,-18%,-30%,
CCN(CC)c1cc(C)c2cc(NC(=O)/C=C/c3ccccc3Cl)ccc2n1,?,?,?,?,12µM*,-3%,?,-17%,-24%,?,?,
Cc1cc(C)cc(NC(=O)Cn2cc(C(=O)C3CCCCC3)c3ccccc32)c1,?,6%,-25%,2%,?,-18%,.,.,.,.,.,
COC(=O)c1ccccc1NC(=O)CSc1c2c(nc3ccc(Cl)cc13)CCCC2,-7%,5%,0%,17%,18µM*,22%,-15%,4%,6%,?,?,
C#CCC(Cc1cnc2nc(N)nc(N)c2n1)c1ccc(C(=O)N[C@@H](CCC(=O)O)C(=O)O)cc1 (stereo not given in full),.,20%,.,.,.,.,.,.,.,.,.,
Cc1ccc(OCC(=O)Nc2ccc3[nH]c(=O)sc3c2)cc1,-16%,6%,-10%,15%,15µM*,1%,-13%,-14%,-16%,20%,?,
Cc1cccc(CS(=O)(=O)c2ncc(Cl)c(C(=O)Nc3nc4ccc(F)cc4s3)n2)c1,-3%,i,?,?,6.5µM*,2%,?,?,-5%,?,10µM*,PMP22 prot conf=?

# Screening results: PubChem BioAssay, National Center for Advancing Translational Sciences (NCATS)
